Values joined by “and” are separate entries in the source; they are usually repeats but may differ in a detail not shown here. Equal entries are not always repeated. Records with an inconclusive call do not appear. Active and inactive are the calls of the source. Calls follow the shape of the dose curve; as a rule, active = well fitted curve in the direction sought with a large enough effect in the repeat runs; inconclusive = weak or mixed curves; inactive = no such curve, though single readings can be large; an effect the other way counts as inactive or inconclusive.
Legend:
[1] = qHTS RealTime-Glo MT Cell Viability Assay in HepG2 cells - 8 hour (AID 1224873); also: nearly all actives have a fitted effect of over 55% in size; also: potency is read from the fitted curve at half-maximal effect
Procedure, shortened: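 Real-time viability: cells seeded at 600 per well together with NanoLuc and cell-permeant prosubstrate, compounds added after 5 h incubation. Luminescence tracked at 0, 8, 16, 24, 32 and 40 h of exposure.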

[2] = qHTS RealTime-Glo MT Cell Viability Assay in HEK293 cells - 40 hour (AID 1224874); settings: RealTime-Glo luminescence; max response: stronger effect = lower value; also: nearly all actives have a fitted effect of over 50% in size; also: potency is read from the fitted curve at half-maximal effect
Procedure, shortened: (§1)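 Luminescence readout at each listed time point; HEK293, 600 cells/well, RealTime-Glo MT reagent added with cells; compounds pinned (23 nL in DMSO) after 5 h at 37 C; continuous culture at 37 C.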

[3] = A CellTox Green Cytotoxicity Assay to monitor cytotoxicity in HEK293 cells - 24 hour (AID 1224875); also: nearly all actives have a fitted effect of over 45% in size; also: potency is read from the fitted curve at half-maximal effect
Procedure, shortened: (§2)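 Read-out: fluorescence of a cell-impermeant cyanine dye staining DNA of dead cells, proportional to cytotoxicity. HEK293, 600 cells/well with reagent, compound (23 nL DMSO) added after 5 h; reads at 0, 8, 16, 24, 32, 40 h.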

[4] = A CellTox Green Cytotoxicity Assay to monitor cytotoxicity in HepG2 cells - 16 hour (AID 1224876); also: nearly all actives have a fitted effect of over 45% in size; also: potency is read from the fitted curve at half-maximal effect
Procedure, shortened: (§3)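 HepG2, 600 cells/well premixed w/ CellTox Green; 5 h settle, 37 C/5% CO2; pintool cpd add (DMSO); 37 C, 40 h; fluorescence read at 0, 8, 16, 24, 32, 40 h.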

[5] = qHTS RealTime-Glo MT Cell Viability Assay in HepG2 cells - 32 hour (AID 1224877); also: nearly all actives have a fitted effect of over 55% in size; also: potency is read from the fitted curve at half-maximal effect
Procedure, shortened: (§4)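 Luminescence read-out: viable HepG2 cells reduce a prosubstrate to a NanoLuc substrate, giving a signal proportional to live cell number. Reads taken at 0, 8, 16, 24, 32 and 40 h of compound exposure at 37 C.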

[6] = A CellTox Green Cytotoxicity Assay to monitor cytotoxicity in HepG2 cells - 24 hour (AID 1224878); also: nearly all actives have a fitted effect of over 45% in size; also: potency is read from the fitted curve at half-maximal effect
Procedure, shortened: as §3

[7] = qHTS RealTime-Glo MT Cell Viability Assay in HEK293 cells - 0 hour (AID 1224880); also: top concentration of the series differs between compounds; nearly all actives have a fitted effect of over 45% in size
Procedure, shortened: as §1

[8] = A CellTox Green Cytotoxicity Assay to monitor cytotoxicity in HEK293 cells - 32 hour (AID 1224881); also: nearly all actives have a fitted effect of over 40% in size; also: potency is read from the fitted curve at half-maximal effect
Procedure, shortened: as §2

[9] = A CellTox Green Cytotoxicity Assay to monitor cytotoxicity in HepG2 cells - 0 hour (AID 1224882); also: nearly all actives have a fitted effect of over 35% in size; also: potency is read from the fitted curve at half-maximal effect
Procedure, shortened: as §3

[10] = A CellTox Green Cytotoxicity Assay to monitor cytotoxicity in HepG2 cells - 32 hour (AID 1224883); also: nearly all actives have a fitted effect of over 50% in size; also: potency is read from the fitted curve at half-maximal effect
Procedure, shortened: as §3

[11] = A CellTox Green Cytotoxicity Assay to monitor cytotoxicity in HEK293 cells - 8 hour (AID 1224884); also: nearly all actives have a fitted effect of over 35% in size; also: potency is read from the fitted curve at half-maximal effect
Procedure, shortened: as §2

[12] = qHTS RealTime-Glo MT Cell Viability Assay in HEK293 cells - 8 hour (AID 1224887); also: nearly all actives have a fitted effect of over 50% in size; also: potency is read from the fitted curve at half-maximal effect
Procedure, shortened: as §1

[13] = A CellTox Green Cytotoxicity Assay to monitor cytotoxicity in HEK293 cells - 16 hour (AID 1224888); also: nearly all actives have a fitted effect of over 35% in size; also: potency is read from the fitted curve at half-maximal effect
Procedure, shortened: as §2

[14] = qHTS RealTime-Glo MT Cell Viability Assay in HepG2 cells - 0 hour (AID 1224889); also: nearly all actives have a fitted effect of over 50% in size
Procedure, shortened: as §4

[15] = qHTS assay to identify small molecule antagonists of the estrogen receptor alpha (ER-alpha) signaling pathway using the BG1 cell line in the presence of 0.1 nM 17-beta-estradiol - cell viability counter screen (AID 1259241); also: nearly all actives have a fitted effect of over 40% in size
Procedure, shortened: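 Measures cytotoxicity alongside the ER-alpha antagonist readout: VM7Luc4E2 cells, charcoal-stripped serum, 0.1 nM 17beta-estradiol final, 22 hr compound incubation at 37C, CellTiter-Fluor fluorescence.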

[16] = qHTS assay to identify small molecule antagonists of the androgen receptor (AR) signaling pathway using the MDA cell line in the presence of 0.5 nM R1881 - cell viability counter screen (AID 1259242); also: nearly all actives have a fitted effect of over 45% in size; also: potency is read from the fitted curve at half-maximal effect
Procedure, shortened: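 Live-cell protease fluorescence, CellTiter-Fluor, 30 min at 37C. Cells: MDA-kb2, 3,000/well, preincubated 5 hr. Compounds plus 0.5 nM R1881 final, 16 hr, 37C, 0% CO2.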

[17] = A CellTox Green Cytotoxicity Assay to monitor cytotoxicity in HepG2 cells - 40 hour (AID 1224879); also: nearly all actives have a fitted effect of over 40% in size; also: potency is read from the fitted curve at half-maximal effect
Procedure, shortened: as §3

[18] = qHTS RealTime-Glo MT Cell Viability Assay in HepG2 cells - 16 hour (AID 1224885); also: nearly all actives have a fitted effect of over 50% in size; also: potency is read from the fitted curve at half-maximal effect
Procedure, shortened: as §4

[19] = qHTS RealTime-Glo MT Cell Viability Assay in HEK293 cells - 24 hour (AID 1224886); also: nearly all actives have a fitted effect of over 50% in size; also: potency is read from the fitted curve at half-maximal effect
Procedure, shortened: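 Nonlytic real-time viability readout: viable cells convert prosubstrate to NanoLuc substrate, giving luminescence proportional to live cell number. HEK293, 600 cells/well, compound added after 5 h, continuous culture at 37 C.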

[20] = A CellTox Green Cytotoxicity Assay to monitor cytotoxicity in HepG2 cells - 8 hour (AID 1224890); also: nearly all actives have a fitted effect of over 45% in size; also: potency is read from the fitted curve at half-maximal effect
Procedure, shortened: as §3
% is scaled to controls: 0 for no effect and ±100 for the full control effect.

CCCCNS(=O)(=O)c1ccc(C)cc1
inactive: Potency [1] | max response [2] -16.6% | Potency [3] | Potency [4] | Potency [5] | Potency [7] | Potency [8] | Potency [9] | Potency [11] | Potency [12] | Potency [13] | Potency [14] | Potency [15] | Potency [16]
active: Potency [6] 6.16 µM | Potency [10] 4.9 µM

c1cnccn1
inactive: Potency [1] | max response [2] 2.57% | Potency [3] | Potency [4] | Potency [6] | Potency [17] | Potency [7] | Potency [8] | Potency [9] | Potency [10] | Potency [11] | Potency [18] | Potency [19] | Potency [12] | Potency [13] | Potency [14] | Potency [20] | Potency [15]

OC1CCCc2ccccc21 (centres undefined)
inactive: Potency [1] | max response [2] -0.638% | Potency [3] | Potency [4] | Potency [5] | Potency [6] | Potency [7] | Potency [8] | Potency [9] | Potency [10] | Potency [11] | Potency [19] | Potency [12] | Potency [13] | Potency [14] | Potency [15] | Potency [16]

CCCCCCCCCCCCCC[N+](C)(C)Cc1ccccc1
active: Potency [1] 55.8 µM and 21.3 µM | Potency [2] 3.14 µM and 3.01 µM and 1.58 mM | Potency [3] 39.5 µM and 21.3 µM and 17.8 mM | Potency [4] 49.7 µM and 23.9 µM and 17.8 mM | Potency [5] 24.9 µM and 13.4 µM | Potency [17] 22.2 µM and 15.1 µM and 14.1 mM | Potency [8] 39.5 µM and 19 µM and 17.8 mM | Potency [10] 35.2 µM and 15.1 µM and 14.1 mM | Potency [11] 55.8 µM and 21.3 µM and 20 mM | Potency [18] 49.7 µM and 21.3 µM and 17.8 mM | Potency [12] 49.7 µM and 20 mM | Potency [13] 44.3 µM and 23.9 µM and 20 mM | Potency [20] 26.8 µM and 20 mM | Potency [16] 49.3 µM
inactive: Potency [7] | Potency [9] | Potency [14] | Potency [15]

COc1cc(C)ccc1O
inactive: Potency [1] | max response [2] 3.04% | Potency [3] | Potency [4] | Potency [5] | Potency [17] | Potency [7] | Potency [8] | Potency [9] | Potency [10] | Potency [11] | Potency [18] | Potency [19] | Potency [12] | Potency [13] | Potency [14] | Potency [20] | Potency [15] | Potency [16]

CCc1cccc(CC)c1NC(=O)CN(CC(=O)O)CC(=O)O
inactive: Potency [1] | max response [2] 1.69% | Potency [3] | Potency [4] | Potency [5] | Potency [6] | Potency [7] | Potency [8] | Potency [9] | Potency [10] | Potency [11] | Potency [19] | Potency [12] | Potency [13] | Potency [15]

O=C(O)Cc1ccc2c(c1)C(=O)c1ccccc1CO2
inactive: Potency [1] | max response [2] 1.5% | Potency [3] | Potency [4] | Potency [6] | Potency [17] | Potency [7] | Potency [8] | Potency [9] | Potency [10] | Potency [11] | Potency [18] | Potency [19] | Potency [12] | Potency [13] | Potency [14] | Potency [20] | Potency [15] | Potency [16]

OC[C@H]1O[C@H](O[C@H]2O[C@H](CO)[C@@H](O)[C@H](O)[C@H]2O)[C@H](O)[C@@H](O)[C@@H]1O
inactive: Potency [1] | max response [2] 25.1% | Potency [3] | Potency [4] | Potency [6] | Potency [17] | Potency [7] | Potency [8] | Potency [9] | Potency [10] | Potency [11] | Potency [18] | Potency [19] | Potency [12] | Potency [13] | Potency [20] | Potency [15] | Potency [16]

CCCCC/C=C\C/C=C\CCCCCCCC(=O)O
inactive: Potency [1] | max response [2] 6.43% and 5.51% | Potency [3] | Potency [4] | Potency [5] | Potency [6] | Potency [7] | Potency [8] | Potency [9] | Potency [10] | Potency [18] | Potency [12] | Potency [13] | Potency [14] | Potency [20] | Potency [15] | Potency [16]

ClCCl
inactive: Potency [1] | max response [2] 10.5% | Potency [3] | Potency [4] | Potency [5] | Potency [17] | Potency [7] | Potency [8] | Potency [9] | Potency [10] | Potency [11] | Potency [18] | Potency [12] | Potency [13] | Potency [14] | Potency [20] | Potency [15] | Potency [16]

CCCCCC(C)OC(=O)COc1ccc(Cl)c2cccnc12 (centres undefined)
inactive: Potency [1] | max response [2] -19.2% | Potency [3] | Potency [4] | Potency [5] | Potency [7] | Potency [9] | Potency [13] | Potency [14] | Potency [20] | Potency [15] | Potency [16]

C=CCn1c(=O)n(CC=C)c(=O)n(CC=C)c1=O
inactive: Potency [1] | max response [2] -5.88% | Potency [3] | Potency [4] | Potency [5] | Potency [17] | Potency [7] | Potency [8] | Potency [9] | Potency [10] | Potency [11] | Potency [18] | Potency [12] | Potency [13] | Potency [14] | Potency [20] | Potency [15] | Potency [16]

Cc1cc(C)c(/C=C2\C(=O)Nc3ccccc32)[nH]1
inactive: Potency [1] | max response [2] -3.94% | Potency [5] | Potency [7] | Potency [18] | Potency [19] | Potency [12] | Potency [14] | Potency [16]
active: Potency [3] 10.7 µM | Potency [4] 16.9 µM | Potency [6] 19 µM | Potency [8] 10.7 µM | Potency [9] 10.7 µM | Potency [10] 19 µM | Potency [13] 10.7 µM | Potency [20] 19 µM

CCCCC(CC)CN1CN(CC(CC)CCCC)CC(C)(N)C1 (centres undefined)
active: Potency [1] 19 µM | Potency [2] 9.52 µM | Potency [3] 10.7 µM | Potency [4] 19 µM | Potency [5] 16.9 µM | Potency [6] 19 µM | Potency [17] 19 µM | Potency [8] 10.7 µM | Potency [10] 19 µM | Potency [18] 19 µM | Potency [19] 8.49 µM | Potency [12] 10.7 µM | Potency [13] 13.4 µM | Potency [20] 21.3 µM | Potency [16] 26.6 µM
inactive: Potency [9] | Potency [15]
